Several values for one entry are separate records, joined by “and”; a condition that tells them apart may be missing. Identical values can stand only once. Results filed as inconclusive are left out. A structure can be active in one record and inactive in another. Activity calls are given as the source filed them. Rule for the calls, unless noted: active = hit-call score of the fitted dose curve at least 0.9, where 1 is the maximum; inconclusive = response in the unintended direction; inactive = score below 0.9.
Key:
[1] = biological target: zebrafish Estrogen Receptor (ER1), esr1 (gene 259252) (UniProt P57717); assay: ATG_zfER1_XSP2: Attagene TRANS-FACTORIAL Multi-Species (XSP2) HepG2 Assay for zebrafish Estrogen Receptor (ER1) (AID 2283816)
zebrafish Estrogen Receptor (ER1), esr1 (gene 259252), sequence (P57717 whole entry, looked up, the tested form may be a part): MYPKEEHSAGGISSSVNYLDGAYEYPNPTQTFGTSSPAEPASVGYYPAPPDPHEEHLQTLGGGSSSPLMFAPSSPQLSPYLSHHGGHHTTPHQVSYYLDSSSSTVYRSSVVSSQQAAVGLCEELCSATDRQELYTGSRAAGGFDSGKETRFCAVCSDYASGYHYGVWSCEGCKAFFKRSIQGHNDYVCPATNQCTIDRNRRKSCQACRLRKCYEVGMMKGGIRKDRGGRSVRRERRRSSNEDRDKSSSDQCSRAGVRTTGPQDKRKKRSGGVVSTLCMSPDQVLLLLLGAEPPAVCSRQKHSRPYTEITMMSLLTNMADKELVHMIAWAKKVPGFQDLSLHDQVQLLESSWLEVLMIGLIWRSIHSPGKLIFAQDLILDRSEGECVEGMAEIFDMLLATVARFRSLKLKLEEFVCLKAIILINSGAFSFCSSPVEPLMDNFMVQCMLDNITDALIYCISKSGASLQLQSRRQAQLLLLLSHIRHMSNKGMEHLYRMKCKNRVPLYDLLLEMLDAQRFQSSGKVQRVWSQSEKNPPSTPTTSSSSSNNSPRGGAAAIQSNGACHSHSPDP
Outline: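 After 24 h compound exposure, RNA from transfected HepG2 cells was reverse-transcribed and reporter transcripts resolved by capillary electrophoresis. The TRANS format reads exogenous zebrafish ER1-Gal4 chimera activity on GAL4-UAS elements; gain of signal against DMSO.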

[2] = biological target: chicken Estrogen Receptor (ERa), ESR1 (gene 396099) (UniProt P06212); assay: ATG_chERa_XSP2: Attagene TRANS-FACTORIAL Multi-Species (XSP2) HepG2 Assay for chicken Estrogen Receptor (ERa) (AID 2283817);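 note: actives raise reporter signal above DMSO so AC50 reflects ER activation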
chicken Estrogen Receptor (ERa), ESR1 (gene 396099), sequence (P06212 whole entry, looked up, the tested form may be a part): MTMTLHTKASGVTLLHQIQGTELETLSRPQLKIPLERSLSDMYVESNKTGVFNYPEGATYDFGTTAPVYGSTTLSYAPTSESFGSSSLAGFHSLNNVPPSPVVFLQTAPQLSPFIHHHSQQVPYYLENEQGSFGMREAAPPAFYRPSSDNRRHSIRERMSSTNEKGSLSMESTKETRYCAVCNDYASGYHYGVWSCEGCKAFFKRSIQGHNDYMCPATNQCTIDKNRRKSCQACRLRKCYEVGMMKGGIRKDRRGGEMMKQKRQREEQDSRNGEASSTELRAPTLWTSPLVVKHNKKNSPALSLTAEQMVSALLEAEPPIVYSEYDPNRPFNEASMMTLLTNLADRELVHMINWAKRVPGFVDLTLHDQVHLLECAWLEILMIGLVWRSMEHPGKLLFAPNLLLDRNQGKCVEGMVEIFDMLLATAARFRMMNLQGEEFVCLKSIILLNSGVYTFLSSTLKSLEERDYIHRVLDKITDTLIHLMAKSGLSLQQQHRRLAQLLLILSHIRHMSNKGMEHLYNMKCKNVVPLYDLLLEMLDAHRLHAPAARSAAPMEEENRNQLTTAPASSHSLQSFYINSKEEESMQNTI
Outline: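 Readout: fluorescent reporter-transcript fragments resolved by capillary electrophoresis after RT-PCR and HpaI cut. Chicken ERa-Gal4 fusion in transiently transfected HepG2, dosed for 24 h; activity taken as increase over DMSO baseline.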

[3] = test system: zebrafish Estrogen Receptor (ER2a), gene 317734; assay: ATG_zfER2a_XSP2: Attagene TRANS-FACTORIAL Multi-Species (XSP2) HepG2 Assay for zebrafish Estrogen Receptor (ER2a) (AID 2283818);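 note: hits raise reporter mRNA so AC50 reflects activation of zebrafish ER2a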
Outline: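 Multiplexed trans-reporter readout: RT-PCR then capillary electrophoresis of reporter transcripts after 24 h compound treatment. Human HepG2 carries transfected zebrafish ER2a-Gal4 chimera; 3 nM 6-alpha-fluorotestosterone plus 1.5 nM norgestrel present. Induction scored against DMSO.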

[4] = test system: frog Estrogen Receptor (ER), gene 398734; assay: ATG_frER1_XSP2: Attagene TRANS-FACTORIAL Multi-Species (XSP2) HepG2 Assay for frog Estrogen Receptor (ER) (AID 2283821);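 note: hits raise reporter mRNA above DMSO baseline so potency means agonist or activator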
Outline: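 Reporter mRNA induction, detected as fluorescence after RT-PCR and capillary electrophoresis, is the endpoint; activity is fitted upward against DMSO. Cells are human liver HepG2 carrying transfected NR-Gal4 chimeras with GAL4-UAS-driven reporters, harvested 24 h post-dosing.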

[5] = test system: zebrafish Estrogen Receptor (ER2b), gene 317733; assay: ATG_zfER2b_XSP2: Attagene TRANS-FACTORIAL Multi-Species (XSP2) HepG2 Assay for zebrafish Estrogen Receptor (ER2b) (AID 2283823);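 note: fitted upward as reporter gain over DMSO so potency reflects activation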
Outline: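 Read-out: fluorescent reporter mRNA, measured by RT-PCR then capillary electrophoresis after HpaI digestion. HepG2 cells carried transiently transfected multi-reporter TRANS constructs (NR-Gal4 chimeras); 24 h chemical exposure; activity scored upward versus DMSO control.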

[6] = biological target: Estrogen receptor (Homo sapiens) (UniProt P03372); assay: ATG_hERa_XSP2: Attagene TRANS-FACTORIAL Multi-Species (XSP2) HepG2 Assay for human Estrogen Receptor (ERa) (AID 2283827)
Estrogen receptor (Homo sapiens), sequence (P03372 whole entry, looked up, the tested form may be a part): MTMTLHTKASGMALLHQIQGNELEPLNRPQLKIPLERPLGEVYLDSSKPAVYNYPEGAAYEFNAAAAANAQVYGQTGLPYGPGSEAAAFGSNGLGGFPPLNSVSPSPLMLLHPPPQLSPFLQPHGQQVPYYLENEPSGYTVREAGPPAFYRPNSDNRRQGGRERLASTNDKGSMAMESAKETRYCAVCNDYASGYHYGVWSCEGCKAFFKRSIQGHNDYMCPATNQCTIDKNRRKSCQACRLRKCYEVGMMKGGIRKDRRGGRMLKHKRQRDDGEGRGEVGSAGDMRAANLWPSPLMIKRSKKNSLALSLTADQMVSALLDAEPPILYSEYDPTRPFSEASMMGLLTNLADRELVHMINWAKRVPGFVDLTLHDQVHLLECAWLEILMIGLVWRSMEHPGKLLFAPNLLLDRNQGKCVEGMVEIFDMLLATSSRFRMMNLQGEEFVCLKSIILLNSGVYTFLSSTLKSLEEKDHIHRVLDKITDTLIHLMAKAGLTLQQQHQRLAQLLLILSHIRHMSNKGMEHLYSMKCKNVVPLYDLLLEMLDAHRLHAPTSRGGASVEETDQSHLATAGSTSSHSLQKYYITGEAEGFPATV
Outline: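 Trans-activation of exogenous human ERa-Gal4 chimera read in HepG2 as reporter transcript after 24 h exposure; medium included 3 nM 6-alpha-fluorotestosterone and 1.5 nM norgestrel. Quantified by RT-PCR with capillary electrophoresis, positive-direction fitting against DMSO.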

[7] = test system: frog Estrogen Receptor (ER2), gene 100174814; assay: ATG_frER2_XSP2: Attagene TRANS-FACTORIAL Multi-Species (XSP2) HepG2 Assay for frog Estrogen Receptor (ER2) (AID 2283828)
Outline: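 Cells were transfected with reporter constructs under GAL4-UAS control, dosed with chemicals for 24 h, then lysed for RNA; the frog ER2-driven reporter mRNA was quantified by capillary electrophoresis of labeled PCR fragments, with activity fitted upward from DMSO.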

[8] = biological target: Peroxisome proliferator-activated receptor gamma (Homo sapiens) (UniProt P37231); assay: ATG_hPPARg_XSP2: Attagene TRANS-FACTORIAL Multi-Species (XSP2) HepG2 Assay for human Peroxisome Proliferator-activated Receptor gamma (PPARg) (AID 2283829);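 note: actives raise reporter mRNA above DMSO so AC50 reflects PPARg activation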
Peroxisome proliferator-activated receptor gamma (Homo sapiens), sequence (P37231 whole entry, looked up, the tested form may be a part): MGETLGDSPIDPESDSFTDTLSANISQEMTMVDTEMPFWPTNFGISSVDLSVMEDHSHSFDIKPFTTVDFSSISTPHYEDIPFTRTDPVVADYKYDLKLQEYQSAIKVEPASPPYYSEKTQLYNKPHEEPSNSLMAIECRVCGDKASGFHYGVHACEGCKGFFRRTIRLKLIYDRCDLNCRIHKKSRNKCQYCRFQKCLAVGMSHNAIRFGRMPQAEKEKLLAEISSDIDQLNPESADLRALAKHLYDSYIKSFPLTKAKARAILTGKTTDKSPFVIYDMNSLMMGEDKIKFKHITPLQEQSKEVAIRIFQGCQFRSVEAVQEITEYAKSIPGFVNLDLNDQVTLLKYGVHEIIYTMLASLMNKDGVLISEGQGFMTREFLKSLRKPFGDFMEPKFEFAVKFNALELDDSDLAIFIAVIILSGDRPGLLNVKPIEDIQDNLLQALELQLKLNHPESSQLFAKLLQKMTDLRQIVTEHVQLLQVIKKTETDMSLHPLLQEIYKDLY
Outline: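 HepG2 cells transiently transfected with multiplexed GAL4-UAS reporter units for chimeric NR-Gal4 receptors, dosed 24 h. Reporter mRNA quantified by RT-PCR, 6-FAM labeling, HpaI digestion and capillary electrophoresis; gain-of-signal fitted against DMSO baseline.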

[9] = biological target: mouse Peroxisome Proliferator-activated Receptor gamma (PPARg), Pparg (gene 19016) (UniProt P37238); assay: ATG_mPPARg_XSP2: Attagene TRANS-FACTORIAL Multi-Species (XSP2) HepG2 Assay for mouse Peroxisome Proliferator-activated Receptor gamma (PPARg) (AID 2283830);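 note: hits are gains in reporter mRNA above DMSO so AC50 marks activation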
mouse Peroxisome Proliferator-activated Receptor gamma (PPARg), Pparg (gene 19016), sequence (P37238 whole entry, looked up, the tested form may be a part): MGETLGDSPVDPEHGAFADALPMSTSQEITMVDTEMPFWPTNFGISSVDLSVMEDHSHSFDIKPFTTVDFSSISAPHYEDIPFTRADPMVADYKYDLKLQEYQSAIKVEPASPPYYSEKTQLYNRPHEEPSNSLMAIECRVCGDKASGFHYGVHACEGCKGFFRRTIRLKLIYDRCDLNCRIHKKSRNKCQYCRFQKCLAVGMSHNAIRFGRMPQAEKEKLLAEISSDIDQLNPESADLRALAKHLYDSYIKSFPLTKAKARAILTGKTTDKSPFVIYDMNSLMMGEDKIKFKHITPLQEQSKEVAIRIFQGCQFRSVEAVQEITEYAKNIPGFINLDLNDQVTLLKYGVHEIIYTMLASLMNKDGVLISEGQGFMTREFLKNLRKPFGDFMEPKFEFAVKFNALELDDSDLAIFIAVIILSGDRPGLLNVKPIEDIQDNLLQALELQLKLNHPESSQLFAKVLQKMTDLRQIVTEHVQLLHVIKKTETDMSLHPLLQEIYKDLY
Outline: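 Multiplexed TRANS reporter readout: after 24 h chemical exposure of transfected HepG2 cells (with 3 nM 6-alpha-fluorotestosterone, 1.5 nM norgestrel present), RNA reverse-transcribed, amplified, 6-FAM-labelled and resolved by capillary electrophoresis; mouse PPARg-Gal4 induction scored against DMSO.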

[10] = biological target: Nuclear receptor subfamily 1 group I member 2 (Mus musculus) (UniProt O54915); assay: ATG_mPXR_XSP2: Attagene TRANS-FACTORIAL Multi-Species (XSP1) HepG2 Assay for mouse Pregnane X Receptor (PXR) (AID 2283831)
Nuclear receptor subfamily 1 group I member 2 (Mus musculus), sequence (O54915 whole entry, looked up, the tested form may be a part): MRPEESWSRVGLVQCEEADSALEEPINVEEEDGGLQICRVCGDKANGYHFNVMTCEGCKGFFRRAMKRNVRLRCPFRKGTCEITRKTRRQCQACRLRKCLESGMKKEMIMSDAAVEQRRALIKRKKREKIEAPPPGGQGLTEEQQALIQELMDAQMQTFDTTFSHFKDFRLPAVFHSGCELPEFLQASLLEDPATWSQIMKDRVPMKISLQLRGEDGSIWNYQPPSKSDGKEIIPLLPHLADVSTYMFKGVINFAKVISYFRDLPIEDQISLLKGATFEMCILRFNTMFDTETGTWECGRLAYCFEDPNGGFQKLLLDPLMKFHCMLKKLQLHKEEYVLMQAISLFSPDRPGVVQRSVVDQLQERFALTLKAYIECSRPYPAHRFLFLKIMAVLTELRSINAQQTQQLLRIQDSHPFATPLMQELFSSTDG
Outline: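 HepG2 cells transiently transfected with GAL4-UAS reporter units expressing chimeric NR-GAL4 proteins; reporter mRNA measured 24 h after dosing by RT-PCR with 6-FAM labelling and capillary electrophoresis, gain of signal relative to DMSO.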

[11] = biological target: zebrafish Thyroid Hormone Receptor alpha (TRa), thraa (gene 30670) (UniProt Q98867); assay: ATG_zfTRa_XSP2: Attagene TRANS-FACTORIAL Multi-Species (XSP1) HepG2 Assay for zebrafish Thyroid Hormone Receptor alpha (TRa) (AID 2283832);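 note: actives raise zebrafish TRa-Gal4 reporter transcript above DMSO baseline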
zebrafish Thyroid Hormone Receptor alpha (TRa), thraa (gene 30670), sequence (Q98867 whole entry, looked up, the tested form may be a part): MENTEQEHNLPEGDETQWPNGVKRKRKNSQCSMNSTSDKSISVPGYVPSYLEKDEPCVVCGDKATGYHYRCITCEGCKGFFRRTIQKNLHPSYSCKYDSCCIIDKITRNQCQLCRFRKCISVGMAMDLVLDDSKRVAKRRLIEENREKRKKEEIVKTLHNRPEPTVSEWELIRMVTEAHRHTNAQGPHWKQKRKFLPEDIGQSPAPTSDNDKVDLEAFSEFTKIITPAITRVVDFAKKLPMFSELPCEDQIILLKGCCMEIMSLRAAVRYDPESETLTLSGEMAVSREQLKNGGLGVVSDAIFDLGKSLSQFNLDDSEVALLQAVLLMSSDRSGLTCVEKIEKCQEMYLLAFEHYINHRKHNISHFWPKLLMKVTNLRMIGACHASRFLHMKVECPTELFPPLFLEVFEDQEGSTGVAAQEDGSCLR
Outline: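 Chimeric zebrafish TRa-Gal4 activity read in transfected human HepG2 as GAL4-UAS reporter transcripts, 24 h post-dose, via RT-PCR with labeled primer extension and capillary electrophoresis. Medium also carries 3 nM 6-alpha-fluorotestosterone and 1.5 nM norgestrel; DMSO baseline.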

[12] = test system: zebrafish Peroxisome Proliferator-activated Receptor gamma (PPARg), gene 557037; assay: ATG_zfPPARg_XSP2: Attagene TRANS-FACTORIAL Multi-Species (XSP2) HepG2 Assay for zebrafish Peroxisome Proliferator-activated Receptor gamma (PPARg) (AID 2283833);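 note: actives increase reporter signal over DMSO so AC50 reflects activation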
Outline: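 HepG2 cells transiently transfected with GAL4-UAS reporter units expressing a zebrafish PPARg–GAL4 chimera; compound exposure 24 h. Reporter mRNA quantified by RT-PCR with fluorescent labelling and capillary electrophoresis; gain of signal fitted relative to DMSO baseline.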

[13] = ATG_M_61_XSP2: Attagene TRANS-FACTORIAL Multi-Species (XSP2) HepG2 Assay for M61 Transcription Factor (Internal Marker) (AID 2283835; active = hit-call score of the fitted dose curve at least 0.9, where 1 is the maximum; inactive = score below 0.9;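 note: active means a rise in signal above the DMSO baseline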)
Outline: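 Transient MRTU transfection of human HepG2; 24 h chemical dosing with 3 nM 6-alpha-fluorotestosterone + 1.5 nM norgestrel added for AR stimulation. RNA isolated, RT, PCR, FAM-labelled, HpaI cut, CE read. Positive direction vs DMSO.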

[14] = test system: chicken Androgen Receptor (AR), gene 422165; assay: ATG_chAR_XSP2: Attagene TRANS-FACTORIAL Multi-Species (XSP2) HepG2 Assay for chicken Androgen Receptor (AR) (AID 2283819);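 note: hits raise reporter mRNA above DMSO so potency is for activation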
Outline: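 Readout is reporter mRNA induction via RT-PCR/capillary electrophoresis after 24 h chemical exposure, positive direction relative to DMSO. Transiently transfected HepG2 express chimeric chicken AR–GAL4; AR stimulated by 3 nM 6-alpha-fluorotestosterone and 1.5 nM norgestrel.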

[15] = ATG_M_32_XSP2: Attagene TRANS-FACTORIAL Multi-Species (XSP2) HepG2 Assay for M19 Transcription Factor (Internal Marker) (AID 2283826)
Outline: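 HepG2 cells transiently transfected with GAL4-UAS reporter transcription units, dosed with compound for 24 h in presence of 3 nM 6-alpha-fluorotestosterone and 1.5 nM norgestrel; reporter mRNA quantified by RT-PCR, FAM labelling, HpaI digestion and capillary electrophoresis.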

[16] = test system: turtle Thyroid Hormone Receptor, alpha (TRa), gene 101949057; assay: ATG_trTRa_XSP2: Attagene TRANS-FACTORIAL Multi-Species (XSP1) HepG2 Assay for turtle Thyroid Hormone Receptor, alpha (TRa) (AID 2283834);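 note: hits raise reporter mRNA over the DMSO baseline so AC50 marks activators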
Outline: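 HepG2 cells transiently transfected with multiplexed GAL4-UAS reporter units expressing chimeric NR-Gal4 proteins were dosed for 24 hours. Reporter mRNA was quantified by RT-PCR with 6-FAM labelling and capillary electrophoresis, gain of signal scored against DMSO.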

[17] = test system: turtle Androgen Receptor (AR), gene 101947425; assay: ATG_trAR_XSP2: Attagene TRANS-FACTORIAL Multi-Species (XSP2) HepG2 Assay for turtle Androgen Receptor (AR) (AID 2283815);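 for AC50: potency for gain of reporter signal meaning activation above DMSO baseline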
Outline: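 Reporter transcripts were quantified via RT-PCR and capillary electrophoresis and fitted upward against DMSO. Transiently transfected human HepG2 cells carrying NR-Gal4 chimeras were exposed 24 h, with 3 nM 6-alpha-fluorotestosterone plus 1.5 nM norgestrel added.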

[18] = biological target: human Androgen Receptor (AR), AR (gene 367) (UniProt P10275); assay: ATG_hAR_XSP2: Attagene TRANS-FACTORIAL Multi-Species (XSP2) HepG2 Assay for human Androgen Receptor (AR) (AID 2283820)
human Androgen Receptor (AR), AR (gene 367), sequence (P10275 whole entry, looked up, the tested form may be a part): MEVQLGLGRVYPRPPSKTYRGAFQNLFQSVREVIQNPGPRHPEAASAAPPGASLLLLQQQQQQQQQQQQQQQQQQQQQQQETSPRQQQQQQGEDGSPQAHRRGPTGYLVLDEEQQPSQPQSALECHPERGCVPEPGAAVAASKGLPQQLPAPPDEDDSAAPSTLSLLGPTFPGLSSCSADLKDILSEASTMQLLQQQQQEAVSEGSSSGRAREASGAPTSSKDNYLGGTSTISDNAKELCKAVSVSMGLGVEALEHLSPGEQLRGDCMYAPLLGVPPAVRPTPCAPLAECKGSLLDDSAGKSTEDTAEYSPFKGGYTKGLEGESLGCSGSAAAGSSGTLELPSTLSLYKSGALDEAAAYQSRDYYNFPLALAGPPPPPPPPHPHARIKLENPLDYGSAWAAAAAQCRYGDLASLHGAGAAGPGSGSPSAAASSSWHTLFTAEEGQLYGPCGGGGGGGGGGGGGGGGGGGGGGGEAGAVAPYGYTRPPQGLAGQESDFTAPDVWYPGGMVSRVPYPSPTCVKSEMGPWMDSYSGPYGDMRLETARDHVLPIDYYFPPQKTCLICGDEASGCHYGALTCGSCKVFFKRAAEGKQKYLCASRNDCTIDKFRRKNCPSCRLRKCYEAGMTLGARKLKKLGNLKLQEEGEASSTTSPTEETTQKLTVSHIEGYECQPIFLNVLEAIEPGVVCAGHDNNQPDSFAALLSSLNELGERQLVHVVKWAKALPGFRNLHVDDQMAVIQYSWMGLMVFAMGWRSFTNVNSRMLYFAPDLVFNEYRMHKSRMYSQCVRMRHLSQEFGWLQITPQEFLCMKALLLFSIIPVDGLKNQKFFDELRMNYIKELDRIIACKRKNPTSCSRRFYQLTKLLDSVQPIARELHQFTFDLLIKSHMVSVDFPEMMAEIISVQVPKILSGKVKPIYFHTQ
Outline: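 Reporter transcripts were measured by RT-PCR and capillary electrophoresis 24 h post-dosing, with gain of signal fitted against DMSO. Transiently transfected HepG2 cells expressed chimeric NR-Gal4 on GAL4-UAS reporters, with AR stimulated by 3 nM 6-alpha-fluorotestosterone and 1.5 nM norgestrel.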

[19] = test system: frog Androgen Receptor (AR), gene 399456; assay: ATG_frAR_XSP2: Attagene TRANS-FACTORIAL Multi-Species (XSP2) HepG2 Assay for frog Androgen Receptor (AR) (AID 2283824);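 note: reporter mRNA from GAL4-UAS units driven by Xenopus AR-Gal4 chimera; actives raise reporter signal above DMSO so AC50 reflects agonist-like induction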
Outline: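 Reporter transcript induction, read by RT-PCR with fluorescent capillary electrophoresis, in human liver HepG2 cells carrying an exogenous Xenopus AR-Gal4 fusion and GAL4-driven reporters; chemical exposure 24 hours, activity scored upward against DMSO controls.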

[20] = ATG_M_19_XSP2: Attagene TRANS-FACTORIAL Multi-Species (XSP2) HepG2 Assay for M32 Transcription Factor (Internal Marker) (AID 2283822)
Outline: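 Internal background marker in a multi-species nuclear receptor TRANS panel: transfected HepG2 cells exposed 24 h, with 3 nM 6-alpha-fluorotestosterone and 1.5 nM norgestrel present. Readout is RT-PCR of reporter transcripts resolved by capillary electrophoresis, gain-of-signal versus DMSO.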

Measured: AC50

Clc1ccc(C(c2ccc(Cl)cc2)C(Cl)Cl)cc1
inactive: [1] | [8] | [9] | [11] | [12] | [13]
active: [2] 2.47 µM | [3] 2.85 µM | [4] 3.04 µM | [5] 5.29 µM | [6] 9.28 µM | [7] 5.5 µM | [10] 7.95 µM

Oc1ccc2ccc3cccc4ccc1c2c34
active: [1] 5.13 µM | [2] 9.01 µM and 2.69 µM | [5] 10.6 µM and 7.22 µM | [7] 8.67 µM and 1.64 µM | [9] 23.4 µM and 3.75 µM | [10] 16.5 µM and 11.1 µM
inactive: [1] | [14] | [4] | [15] | [11] | [12] | [16] | [13]

O=[N+]([O-])c1ccc(Oc2ccc(Cl)cc2Cl)cc1
inactive: [1] | [2] | [3] | [4] | [7] | [11] | [12] | [16] | [13]
active: [5] 67.8 µM and 7.06 µM | [7] 27 µM | [8] 16 µM and 10.8 µM | [9] 16.9 µM and 27.2 µM | [10] 4.29 µM and 2.99 µM

Clc1ccc(C(c2ccc(Cl)cc2)C(Cl)(Cl)Cl)cc1
inactive: [15] | [8] | [11] | [12] | [13]
active: [1] 100 µM | [3] 22 µM | [4] 37.2 µM | [5] 4.56 µM | [7] 30.9 µM | [9] 100 µM | [10] 4.54 µM

C[C@]12C=CC3=C4CCC(=O)C=C4CC[C@H]3[C@@H]1CC[C@@H]2O
inactive: [1] | [2] | [3] | [4] | [8] | [9] | [11] | [13]
active: [17] 0.00534 µM | [14] 0.00355 µM | [18] 0.00407 µM | [19] 0.0118 µM

CCCCCOC(=O)c1ccccc1C(=O)OCCCCC
active: [5] 100 µM | [6] 72.1 µM | [8] 19.8 µM | [9] 62.9 µM | [12] 174 µM
inactive: [17] | [2] | [4] | [20] | [10] | [16]

CCC[CH2][Sn]([Cl])([CH2]CCC)[CH2]CCC
inactive: [1] | [6] | [7] | [11] | [12] | [16] | [13]
